This is an account of results in PubChem BioAssay AID463082 (The Scripps Research Institute Molecular Screening Center, 2010).

Screen size: about 330,000 compounds; about 4,900 (1.5%) were called active.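 The calls were made as follows: active = inhibition above the mean inhibition across the screen plus 3 SD (cut at about 25% in these data); inactive = the rest.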 The entries come from a sample that favours actives as a whole.

As usually defined, the inhibition is the change of the read-out against control, counted positive when it falls.

In this experiment the target is Platelet-activating factor acetylhydrolase (Homo sapiens) (UniProt Q13093). The experiment is described as follows: inhibition of plasma PAF acetylhydrolase – biochemical, fluorescence polarization, human, primary screen (AID 463082).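 Also: inhibitors block binding of the rhodamine activity-based probe so polarization drops; 0% = enzyme with DMSO and 100% = wells lacking pPAFAH.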 The note with it: recombinant pPAFAH, FP-rhodamine probe fluorescence polarization; at 3.39 µM; active compounds read high.
Platelet-activating factor acetylhydrolase (Homo sapiens), sequence (Q13093 whole entry, looked up): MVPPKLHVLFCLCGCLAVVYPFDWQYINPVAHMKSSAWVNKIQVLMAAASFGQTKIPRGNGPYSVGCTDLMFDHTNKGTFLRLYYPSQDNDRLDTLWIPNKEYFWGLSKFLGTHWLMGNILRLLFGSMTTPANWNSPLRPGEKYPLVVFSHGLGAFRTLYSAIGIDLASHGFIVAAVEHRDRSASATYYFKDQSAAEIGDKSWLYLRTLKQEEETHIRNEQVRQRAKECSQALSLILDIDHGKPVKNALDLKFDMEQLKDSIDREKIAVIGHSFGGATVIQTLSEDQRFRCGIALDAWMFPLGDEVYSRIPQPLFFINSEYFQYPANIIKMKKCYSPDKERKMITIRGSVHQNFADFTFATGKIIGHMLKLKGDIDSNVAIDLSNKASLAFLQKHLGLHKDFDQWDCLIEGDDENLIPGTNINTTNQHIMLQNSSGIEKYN
Turning to `O=C(CN1C(=O)/C(=C\c2ccccc2F)SC1=S)Nc1nc2ccccc2s1`, the inhibition is 7.09% (inactive).

Turning to `CCC(C)Cn1c(O)cc2nn(-c3nc4ccccc4s3)c(=O)c-2c1C` (stereo not drawn), the inhibition was 49.8% (active).

Consider `CC(C)C(=O)Nc1oc(-c2ccccc2)cc1C#N`, for which the inhibition was -0.35% (inactive).

In the case of `COc1ccccc1NC(=O)CCSc1nnc(-c2ccc(O)cc2)o1`, the inhibition is -1.64% (inactive).

For the compound `CCOc1cc(C(=O)N2CCc3cc(OC)c(OC)cc3C2)ccc1OC(F)F`, the inhibition is 11% (inactive).

Regarding `Cc1ccc(C(=O)NC23CC4CC(CC(C4)C2)C3)c(Cl)c1`, the inhibition was 5.48% (inactive).

For `Cc1ccc(C(=O)NCC(=O)OCC(=O)NC2CCCCCCC2)cc1`, the inhibition is 9.66% (inactive).

Take `Cn1c(NC(=O)c2ccco2)c(-c2ccccc2Cl)c(=O)c2ccccc21`: the inhibition is 1.1% (inactive).

As for `Cc1ccc(S(=O)(=O)NCC(=O)NNC(=O)c2ccc(Br)cc2)cc1C`, the inhibition is -3.03% (inactive).

With `CCCc1cc(=O)[nH]c(SCC(=O)c2cc(C)n(CCC)c2C)n1`, the inhibition was 25.1% (active).

`CCOC(=O)c1cc(C#N)c(N2CCCCC2)nc1-c1ccccc1`: the inhibition is 4.27% (inactive).

With `Nn1c(SCC(=O)NC2CCCc3ccccc32)nnc1C1CC1` (stereo not drawn), the inhibition was -1.35% (inactive).

In the case of `COc1ccc(NC(=O)COC(=O)c2ccc(NS(=O)(=O)/C=C/c3ccccc3)cc2)cc1`, the inhibition was 33.1% (active).

As for `CC(=O)N1CCN(C(=O)C2(NC(=O)Nc3ccc(C)cc3)CCCCC2)CC1`, the inhibition was -3.87% (inactive).

On to `CC(Cc1cccs1)N(Cc1ccc(Cl)cc1)C(=O)c1ccncc1` (stereo not drawn), for which the inhibition was 6.35% (inactive).

Take `Cc1ccc(-n2c(C)cc(/C=N\NC(=O)CC(=O)NC(C)C)c2C)cc1`: the inhibition was 1.94% (inactive).

Consider `COC(=O)c1cccc(N(C(=O)c2ccco2)C(C(=O)NC2CCCC2)c2ccco2)c1` (stereo not drawn), for which the inhibition is -7.26% (inactive).

Regarding `Cc1cccc(-n2c(C)cc(/C=N/NC(N)=S)c2C)c1`, the inhibition is -4.16% (inactive).

On to `CC(=O)Nc1ccc(Oc2ccc3c(c2)C(=O)NC3=O)cc1`, for which the inhibition is -0.12% (inactive).

In the case of `COc1ccc(-n2c(SCC(=O)OC(C)C)nnc2-c2ccccn2)cc1`, the inhibition is 6.1% (inactive).

With `COc1ccc(COC(=O)NC(C(=O)O)c2ccccc2)cc1` (stereo not drawn), the inhibition was -0.13% (inactive).

In the case of `CC(C)(C)OC(=O)C[C@H]1C/C=C\C[C@@H](CC(=O)N[C@H](CO)Cc2ccccc2)C(=O)NC[C@@H](c2ccccc2)OC1=O`, the inhibition is 1.87% (inactive).

Take `CC(=O)c1ccc(S(=O)(=O)NCCC(=O)N2CCN(c3ccccn3)CC2)cc1`: the inhibition is -1.99% (inactive).

`COc1ccccc1OCc1nnc(SCC(N)=O)n1-c1ccccc1`: the inhibition is -7.86% (inactive).

As to `COc1cccc(N2CC(NS(=O)(=O)c3ccc(Cl)cc3)CC2=O)c1` (stereo not drawn), the inhibition was 9.38% (inactive).

`CC1(N2CCOCC2)CC2(O)C(=[N+]1[O-])CCc1nonc12` (stereo not drawn): the inhibition is 11.9% (inactive).

Consider `CN(CC(=O)N1CCN(c2ccccc2)CC1)S(=O)(=O)c1cccs1`, for which the inhibition was -1.58% (inactive).

Turning to `CCSC1=C(C#N)C(=O)n2c1cc1c2CCCC1`, the inhibition was 8.15% (inactive).

Turning to `O=C(CN1C(=O)NC2(CCCCC2)C1=O)N1CCN(C(=O)c2cccs2)CC1`, the inhibition is 2.46% (inactive).

Turning to `CCCCCCSc1ccc([C@@H]2[C@H]3C(=O)N(CC)C(=O)[C@H]3[C@]3(C(=O)OC)CCCCN23)cc1`, the inhibition is 6.84% (inactive).

With `COc1ccc(C(CNC(=O)c2ccc(S(=O)(=O)Nc3ccccc3C)cc2)N2CCOCC2)cc1` (stereo not drawn), the inhibition was 33.2% (active).

For the compound `Cn1c2ccccc2c2cc(/C=C(\NC(=O)c3ccccc3)C(=O)NCC(=O)O)ccc21`, the inhibition was 24.7% (active).

For `Cc1cc(=O)oc2c(C)c(OCC(=O)NCCc3ccc(S(N)(=O)=O)cc3)ccc12`, the inhibition was 1.13% (inactive).

Regarding `C=C1c2cccc(OC)c2O[C@H](C(=O)OCC)[C@@H]1CCCCCC`, the inhibition is 9.96% (inactive).

With `CCCCC(=O)Nc1ccc2c(c1)C(=O)NC2=O`, the inhibition is 34.6% (active).

In the case of `COc1ccccc1N(CC(=O)Nc1ccc(C)cc1Cl)S(=O)(=O)c1cccs1`, the inhibition is 6.13% (inactive).

With `COc1ccccc1C(CNC(=O)c1cccc(NS(=O)(=O)c2ccc(Br)cc2)c1)N(C)C` (stereo not drawn), the inhibition is 4.01% (inactive).

Turning to `O=C(CCCN1C(=O)/C(=C/c2cccs2)SC1=S)Nc1ccc(O)cc1`, the inhibition was 1.25% (inactive).

Consider `CCc1ccc(CN(C)C(=O)CCc2nnc(-c3ccc(-c4ccccc4)cc3)o2)nc1`, for which the inhibition is 61.6% (active).

As for `O=C(NCc1ccccn1)c1ccc2nc(-c3ccco3)c(-c3ccco3)nc2c1`, the inhibition was 65.8% (active).

Take `Clc1ccccc1CSc1nnc(-c2ccco2)c(-c2ccco2)n1`: the inhibition was 74.6% (active).

For `COC(=O)[C@@]12CCCN1[C@H](c1ccc(-c3ccc(F)cc3)c(OC)c1)[C@H]1C(=O)N(C)C(=O)[C@H]12`, the inhibition was -3.21% (inactive).

Turning to `Cc1cc(C)cc(OCC(=O)OCC(=O)NC2CCCC2)c1`, the inhibition is 21.4% (inactive).

`Cc1ccc(CNC(=O)COc2ccc(S(=O)(=O)NC(C)C)cc2)cc1`: the inhibition is -3.29% (inactive).

Turning to `COc1ccc(-c2cc(=O)oc3cc(OCC(=O)N(C)C4CCS(=O)(=O)C4)ccc23)cc1` (stereo not drawn), the inhibition is 2.24% (inactive).

For the compound `O=C(NCCCN1CCCC1=O)c1ccc(S(=O)(=O)Nc2ccccc2)cc1`, the inhibition was 28.1% (active).

On to `C=C(C)COc1ccc(-c2n[nH]c(C)c2-c2ccccc2OC)c(O)c1`, for which the inhibition was 26.2% (active).

On to `CCc1ccc(NC(=O)CN2C(=O)CSC2=O)cc1`, for which the inhibition was -3.77% (inactive).

`CC1=C/C(=N\OS(=O)(=O)c2ccccc2)C=CC1=O`: the inhibition is 0.71% (inactive).

For `O=C(Nc1nnc(CCOCCOCCc2nnc(NC(=O)c3ccco3)s2)s1)c1ccco1`, the inhibition is 8.62% (inactive).

As for `COc1ccc(-n2nnnc2-c2nc3ccccc3s2)cc1`, the inhibition was -4.42% (inactive).

For `CCc1nc2sc(C(=O)O)c(N)c2c2c1CCCC2`, the inhibition was 1.17% (inactive).

On to `CCC(C)NC(=O)CSC1=Nc2ccccc2C2=NC(CCC(=O)NCc3ccco3)C(=O)N12` (stereo not drawn), for which the inhibition is 2.48% (inactive).

Regarding `Cc1ccsc1/C=N/Nc1ccc(Cl)nn1`, the inhibition is 8.65% (inactive).

Take `CCN(CC)C(=O)[C@H]1CC(CC(=O)NCc2ccco2)C(=O)N2CCc3c([nH]c4ccccc34)[C@]12C` (stereo partly drawn): the inhibition was -0.35% (inactive).

Turning to `C=CCNC(=O)COC(=O)c1ccccc1C(=O)N(C)C1CCCCC1`, the inhibition was -0.67% (inactive).

On to `CC(CC(=O)Nc1ccc(F)cc1F)S(=O)(=O)c1ccc2c(c1)NC(=O)CO2` (stereo not drawn), for which the inhibition is 0.8% (inactive).

With `CCOc1ccccc1NS(=O)(=O)c1c[nH]c(C(=O)OC)c1`, the inhibition is -0.19% (inactive).

`COC(=O)c1ccc(COc2ccc(/C=C/C(=O)c3ccc(OC)c(CSCC(=O)O)c3)cc2OC)cc1`: the inhibition was 28.7% (active).

For the compound `CCc1nnc(SCc2cccc(F)c2)nc1CC`, the inhibition is 7.48% (inactive).

With `CC(C)(C)C(=O)OCc1nc(-c2ccc(O)c(O)c2)cs1`, the inhibition was 27.5% (active).

`O=C1CSc2ccc(C(=O)NCc3ccccn3)cc2N1`: the inhibition is 0.84% (inactive).

As to `Cc1cc(S(=O)(=O)NC2CCCCC2)ccc1OCC(=O)NCc1cccnc1`, the inhibition is 8.28% (inactive).

Regarding `Cc1ccc(NC(=O)c2c(NC(=O)CCC(=O)O)sc3c2CCCCC3)cc1`, the inhibition was 24.6% (active).

Consider `Cc1ccc(/C=C2\SC(=S)N(CCC(=O)Nc3ccc(O)cc3)C2=O)cc1`, for which the inhibition is 4.61% (inactive).

For the compound `COc1ccc(OC)c(Nc2nc(-c3ccc(O)c(O)c3)cs2)c1`, the inhibition is 49.9% (active).

`N/C(=N\S(=O)(=O)c1ccc(Cl)cc1)N1CCOCC1`: the inhibition is 7.38% (inactive).

Take `CCc1cc2c(=O)c(-c3nc4ccccc4n3C)c(CCCC(=O)O)oc2cc1OC(=O)C(C)(C)C`: the inhibition was 3.51% (inactive).

Consider `COC(=O)c1c(NC(=O)CCN2CCOCC2)sc2c1CCCC2`, for which the inhibition was 7.3% (inactive).

Take `COc1ccc(OCC(=O)NCCc2ccc(S(N)(=O)=O)cc2)cc1`: the inhibition is -2.47% (inactive).

Regarding `COc1ccc(C(CNC(=O)c2ccc(NS(=O)(=O)c3ccc(F)c(C)c3)cc2)N(C)C)cc1` (stereo not drawn), the inhibition was 7.73% (inactive).

With `O=C(Oc1cccc(C(=S)N2CCOCC2)c1)c1cccc(Cl)c1`, the inhibition was 7.68% (inactive).

For `FC(F)(F)c1cccc(Cc2noc(CN3CCC(N4CCCCC4)CC3)n2)c1`, the inhibition is -0.07% (inactive).

For `NS(=O)(=O)c1ccccc1NC(=O)c1c(O)c2ccccc2[nH]c1=O`, the inhibition was -4.47% (inactive).

Consider `O=C(NC(=S)Nc1ccc(Cl)c(C(=O)O)c1)c1cncc(Br)c1`, for which the inhibition was 0.25% (inactive).

As for `Nc1nonc1-n1nnc(C(=O)N/N=C/c2ccc(Cl)cc2)c1-c1ccc2c(c1)OCO2`, the inhibition is 3.64% (inactive).

On to `CCc1ccc(CN(C)Cc2nc(Cc3ccccc3)no2)nc1`, for which the inhibition was 1.77% (inactive).

Consider `CCOc1ccccc1NC(=O)CCc1nnc2ccc(NCc3ccco3)nn12`, for which the inhibition was 6.27% (inactive).

Turning to `CC(=O)Nc1cccc(Nc2nc(-c3cccs3)nc3ccccc23)c1`, the inhibition was -12.8% (inactive).

For `COCCN1C=C2C(=O)C(C)(OC(=O)C3CCCC3)C(=O)C=C2C=C1c1ccsc1` (stereo not drawn), the inhibition was 5.4% (inactive).

In the case of `Cc1ccc(-n2c(Cc3cccs3)nnc2SCC(=O)OC(C)C)cc1`, the inhibition was 34% (active).

As for `O=C(Nc1ccc2c(c1)OCO2)C1CC(c2c(F)cccc2Cl)=NO1` (stereo not drawn), the inhibition is 1.16% (inactive).

On to `CC(C)Nc1ccc(-n2nc3ccccc3[n+]2[O-])cc1`, for which the inhibition is -0.33% (inactive).

As for `COC(=O)c1cc(S(=O)(=O)Nc2ccc(C)c(F)c2)c[nH]1`, the inhibition is 37.4% (active).

For `Cc1cc(SCc2c(F)cccc2Cl)nc(=O)[nH]1`, the inhibition was 1.8% (inactive).

`Cc1c(C(=O)OCC(=O)N(CCC#N)c2ccccc2)oc2c1ccc1ccccc12`: the inhibition is -0.27% (inactive).

Regarding `Cc1ccc(NC(=O)C2CC(=O)N(c3ccc4c(c3)OCCO4)C2)cc1S(=O)(=O)N1CCCCCC1` (stereo not drawn), the inhibition is 0.97% (inactive).

For the compound `C=CCn1c(N)cc(=O)nc1SCC(=O)Nc1cccc2ccccc12`, the inhibition was 0.51% (inactive).
